Screening data from PubChem BioAssay.
Most compounds without a hit are left out; they make up all but 19% or so of the library.
DT40 TDP1 CPT – DT40-hTDP1 cell growth loss with CPT. chicken DT40 Tdp1-/-;hTDP1 cells + 20 nM CPT, ATP luminescence, 48 h. Potency, µM (highest dose often 46.2 µM), actives largely listed as inhibitors. 420,000 tested, 12% active. AID 686979; also: nearly all actives have a fitted effect of over 55% in size
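Cell growth measured by CellTiter-Glo luminescence after a minimum 48 h, 37 C compound exposure with 20 nM CPT in Tdp1-knockout DT40 cells stably expressing hTDP1, seeded 400/well; qHTS titration format.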
TDP1 block – TDP1 (human) enzyme inhibition | Q9NUW8 | Potency, µM (highest dose often 130 µM), most hits filed as inhibitors | recombinant TDP1, AlphaScreen DNA substrate cleavage | AID 485290 | 350,000 tested, 0.28% active; also: nearly all actives have a fitted effect of over 40% in size
Target sequence (Q9NUW8 whole entry, looked up): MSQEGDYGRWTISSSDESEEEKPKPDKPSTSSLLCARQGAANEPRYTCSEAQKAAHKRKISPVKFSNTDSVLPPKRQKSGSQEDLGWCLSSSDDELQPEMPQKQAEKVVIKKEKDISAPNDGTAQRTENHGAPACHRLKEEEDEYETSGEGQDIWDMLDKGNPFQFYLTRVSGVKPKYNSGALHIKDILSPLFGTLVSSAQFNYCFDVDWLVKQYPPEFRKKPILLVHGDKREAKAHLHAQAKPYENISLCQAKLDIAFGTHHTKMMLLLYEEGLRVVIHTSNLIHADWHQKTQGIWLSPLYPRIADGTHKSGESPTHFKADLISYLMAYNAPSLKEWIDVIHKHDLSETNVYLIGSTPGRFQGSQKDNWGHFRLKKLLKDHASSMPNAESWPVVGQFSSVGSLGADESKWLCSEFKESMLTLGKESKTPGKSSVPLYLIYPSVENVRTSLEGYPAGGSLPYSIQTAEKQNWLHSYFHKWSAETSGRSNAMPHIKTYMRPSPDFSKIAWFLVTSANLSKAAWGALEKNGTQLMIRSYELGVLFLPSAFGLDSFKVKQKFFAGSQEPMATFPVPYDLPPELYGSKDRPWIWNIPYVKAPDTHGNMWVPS
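Tdp1 1 nM final; 15 min RT w/ cpd; substrate 15 nM, 5 min; beads 10 ug/ml, 10 min; AlphaScreen read. Neg ctrl: no enzyme.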
TDP1 cell noCPT – qHTS for Inhibitors of human tyrosyl-DNA phosphodiesterase 1 (TDP1): qHTS in cells in absence of CPT. DT40 Tdp1-/- hTDP1 cells, no CPT, ATP luminescence, 48 h. Potency, µM (top dose mostly 46.2 µM), usual class: inhibitors. 420,000 tested, 15% active. AID 686978, 2013; also: nearly all actives have a fitted effect of over 55% in size
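No-CPT arm: Tdp1-/-;hTDP1 DT40 cells (400/well) plus compounds, incubated ≥48 hr at 37 °C. Readout CellTiter-Glo luminescence.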
RORgamma inh – ROR gamma (mouse) transcription inhibition; 310,000 tested, 5.4% active; P51450; Drosophila S2 Gal4-RORgamma UAS-luciferase reporter, 20 h; Potency, µM (highest dose often 53.6 µM), most hits filed as inhibitors; also: nearly all actives have a fitted effect of over 60% in size
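Drosophila S2 cells stably expressing Gal4-DBD/mouse RORγ fusion under metallothionein promoter plus UAS-luciferase; compound 1 h, then 700 uM CuSO4 induction for 20 h at ambient temperature; inhibition read as reduced luminescence.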
VP16 counter – inhibits Gal4-VP16 luciferase reporter, ROR gamma counter-screen. Drosophila S2 Gal4-VP16 UAS-luciferase, luminescence, 20 h. Potency, µM (top dose mostly 53.6 µM), actives largely listed as inhibitors. 310,000 tested, 3.5% active;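 also: Gal4-VP16 expression switched on by copper sulfate through the metallothionein promoter; nearly all actives have a fitted effect of over 50% in size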
Of the large screens only hits and unclear results are named; the others gave an inactive call. Calls follow the shape of the dose curve; as a rule, active = well fitted curve in the direction sought with a large enough effect; inconclusive = small, poorly fitted or top-dose-only effect, or another doubt; inactive = no such curve, though single readings can be large; an effect the other way counts as inactive or inconclusive.

Cc1ccc(C(=O)N/C(=C\c2cccs2)c2nc3ccccc3[nH]2)cc1	DT40 TDP1 CPT 16.4µM, TDP1 cell noCPT inconclusive
Cn1cc(-c2cc3n(n2)CCC(=O)N3CCCC(=O)NCc2ccc(Cl)cc2)c2ccccc21	DT40 TDP1 CPT inconclusive, TDP1 cell noCPT inconclusive (no result: RORgamma inh, VP16 counter)
CC(=O)Nc1ccc(NC(=O)CCC(=O)OCC(=O)c2ccc(C)c([N+](=O)[O-])c2)cc1	none
O=S(=O)(c1cccc2c(I)cccc12)N1CCCNCC1	DT40 TDP1 CPT 13µM, TDP1 cell noCPT 8.2µM, RORgamma inh inconclusive
CCC(=O)NC(=S)NNC(=O)c1ccc(NC(=O)c2ccccc2)cc1	DT40 TDP1 CPT 5.8µM, TDP1 cell noCPT 7.3µM, RORgamma inh inconclusive
CC(C)(C)OC(=O)N/N=C\c1cccnc1	VP16 counter inconclusive
O=C(NC(=S)Nc1ccc2c(c1)OCCO2)c1ccccc1	DT40 TDP1 CPT inconclusive, TDP1 cell noCPT 14µM, RORgamma inh 4µM, VP16 counter inconclusive
Nc1cc(C(=O)c2cccs2)ccc1Cl	RORgamma inh inconclusive
COc1ccc(OC)c(NC(=O)CSc2nnc(CNC(=O)c3cccs3)o2)c1	none
CCOc1ccc(-c2cc(C(=O)NC(C)c3ccccc3)c3ccccc3n2)cc1 (stereo not given)	DT40 TDP1 CPT inconclusive, TDP1 cell noCPT inconclusive (no result: RORgamma inh, VP16 counter)
CCN1C(=O)/C(=C/c2nc3ccccc3c(=O)n2-c2ccccc2)c2ccccc21	DT40 TDP1 CPT 20.6µM, TDP1 cell noCPT 18.4µM
CCOC(=O)N1CCC(NC(=O)c2cc(S(=O)(=O)N3CCc4ccccc43)cn2C)CC1	RORgamma inh inconclusive
COc1cc(OC)cc(-c2cc(N)n(S(=O)(=O)Cc3ccccc3)n2)c1	DT40 TDP1 CPT inconclusive, TDP1 cell noCPT 18µM
O=C1c2ccccc2NC(c2ccc([N+](=O)[O-])cc2)N1O (stereo not given)	DT40 TDP1 CPT 21µM, TDP1 cell noCPT 18µM, RORgamma inh 11µM
COc1ccc(CN2C(=O)CN(C3CCCCCC3)C(=O)C2c2ccc(OC)c(OC)c2)cc1 (stereo not given)	DT40 TDP1 CPT inconclusive
COc1ccc2oc(=O)c(C(=O)NCCc3c(C)[nH]c4ccc(F)cc34)cc2c1	none (no result: DT40 TDP1 CPT, TDP1 cell noCPT, RORgamma inh, VP16 counter)
CCOC(=O)[C@@H]1[C@H]2COc3ccccc3[C@H]2N2C(=O)N(c3ccc(Cl)cc3)C(=O)[C@]12C	DT40 TDP1 CPT inconclusive, TDP1 cell noCPT 21µM (no result: TDP1 block)
COc1ccccc1NC1=NC(CO)(CO)CS1	none
O=C(CSc1nc(-c2ccccc2)nc2ccccc12)Nc1nccs1	DT40 TDP1 CPT inconclusive, RORgamma inh 11µM, VP16 counter inconclusive
COC(=O)CCC(=O)OC1(C)C(=O)C2=CN(CC(C)C)C(c3ccc(OC)cc3)=CC2=C(Br)C1=O (stereo not given)	none (no result: DT40 TDP1 CPT, TDP1 cell noCPT)
O=C(C[C@H]1CC[C@@H]2[C@H](COC[C@@H](O)CN2Cc2ccc(Cl)cc2)O1)NCCc1ccccc1	TDP1 cell noCPT inconclusive (no result: TDP1 block, RORgamma inh, VP16 counter)
C/C(=N\n1c(C)nc2ccccc2c1=O)c1ccc(C)o1	none
Oc1ccccc1-c1nc2ccccc2nc1-c1ccccc1	DT40 TDP1 CPT inconclusive, TDP1 cell noCPT inconclusive
COc1ccc(-n2c(C)cc(/C=C3/SC(=S)N(C)C3=O)c2C)cc1	DT40 TDP1 CPT 20.6µM, TDP1 cell noCPT 18.4µM, VP16 counter inconclusive
O=C(NCCCc1cnc[nH]1)NCCCN(Cc1ccc(Cl)cc1)c1ccc(Br)cn1	DT40 TDP1 CPT 2.2µM, TDP1 cell noCPT 4µM (no result: TDP1 block, RORgamma inh, VP16 counter)
COc1ccc(C(=O)NC(=S)N2CCN(c3ccc([N+](=O)[O-])cc3)CC2)cc1	DT40 TDP1 CPT inconclusive, TDP1 cell noCPT inconclusive, RORgamma inh 0.63µM, VP16 counter 0.89µM (no result: TDP1 block)
CCc1nn2c(=O)cc(COC(=O)c3ccc(NC(=O)C4CCCCC4)cc3)nc2s1	DT40 TDP1 CPT inconclusive, TDP1 cell noCPT 18µM (no result: RORgamma inh, VP16 counter)
CN1CCN(C(=O)C2CC(=O)N(c3ccc(F)c(Cl)c3)C2)CC1 (stereo not given)	none
O=c1c2ccccc2nc(SCc2ccc(F)cc2Cl)n1CCCN1CCOCC1	DT40 TDP1 CPT inconclusive, TDP1 cell noCPT 16µM (no result: TDP1 block)
Cc1ccc(CN2CCCn3nc(C(=O)NCCN(C)C)cc3C2=O)cc1	none (no result: RORgamma inh, VP16 counter)
Cc1cccc(C(C(=O)NCc2ccc(F)cc2)N(C(=O)c2csnn2)C2CC2)c1 (stereo not given)	TDP1 cell noCPT inconclusive
O=C(Nc1cccc(S(=O)(=O)N2CCOCC2)c1)c1cccc(S(=O)(=O)N2CCCC2)c1	none (no result: RORgamma inh, VP16 counter)
Cc1cc2c(Nc3ccccc3)ncnc2s1	TDP1 cell noCPT inconclusive
O=C(N/N=C1/CC(c2ccccc2)Oc2ccccc21)C1CC1 (stereo not given)	DT40 TDP1 CPT inconclusive, TDP1 cell noCPT inconclusive, RORgamma inh 11.2µM
CN(Cc1ccc(Cl)c(Cl)c1)C(=O)c1ccccc1SCC(=O)N1CCCC1	DT40 TDP1 CPT inconclusive, TDP1 cell noCPT 21µM (no result: RORgamma inh, VP16 counter)
O=C(Cn1c(=O)oc2ccccc21)Nc1ccccc1Cl	TDP1 cell noCPT inconclusive (no result: TDP1 block)
